Drawing on PubChem BioAssay (NCI), this text covers growth for 37 molecules.

This is part of a sample that, as a whole, favours compounds with a hit. Of some 83,000 tested, about 20% had one in any assay.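 Results are percent growth after 48 hours of single-concentration exposure. 100 means growth as in untreated cells, lower positive values show inhibition; negative values down to -100 show cell death.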 A number with no mark means an inactive call. Activity calls are given as the source filed them. How the source made its calls: active means growth percent below 10; inactive means the rest.

The first experiment concerns MCF7 breast. Put plainly: NCI-60 one-dose screen, 48 h (100 = growth as untreated, 0 = no growth, -100 = all killed). As to conditions: 10 µM unless noted.
As to `c1csc(-c2[nH]nc3c2CCc2ccccc2-3)c1`, the growth is 5.26% (active).

Consider `C1=C(c2ccccc2)c2ccccc2C1`, for which the growth was 109%.

For the molecule `O=[N+]([O-])c1ccc(C(Br)c2ccc([N+](=O)[O-])cc2)cc1`, the growth was 70.8%.

As to `COc1cccc2c1C(=O)c1c(O)c3c(c(O)c1C2=O)C[C@@](O)(C(=O)CO)C[C@@H]3OC1CC(OC(C)=O)C(OC(C)=O)C(C)O1` (some centres undefined), the growth is 4.45% (active).

For the molecule `OC(Cc1cc(CC(O)(C(F)(F)F)C(F)(F)F)nc(CC(O)(C(F)(F)F)C(F)(F)F)c1)(C(F)(F)F)C(F)(F)F`, the growth is 4.14% (active).

On to `CCCCCCCCCCCCCCCCSC(=NCC)NCC`, for which the growth is -66.3% (active).

As for `Cc1ccccc1NC(=O)Cc1csc2[n+]1C(=O)/C(=C/c1ccc([N+](=O)[O-])cc1)S2`, the growth is 92.7%.

`CN(C)CCN(C)CC(C)(C)C(=O)/C=C/c1ccc(Cl)c(Cl)c1`: the growth is -66.4% [100 µM] (active).

For `CC(=O)C1Cc2ccccc2C1=O` (centres undefined), the growth is 95.4%.

Regarding `Oc1c(Cl)cc(Cl)cc1C=NCC1CCC(CN=Cc2cc(Cl)cc(Cl)c2O)CC1` (centres undefined), the growth is 78.1%.

Consider `Clc1ccc(-n2ncc3c(NCCCN4CCOCC4)ncnc32)cc1`, for which the growth was 89.9%.

Consider `O=C1CSC(=S)N1Cc1cccnc1`, for which the growth was 10.5%.

As for `CCN(CC)CCNC(Cc1ccccc1)c1ccc(OCc2ccccc2)cc1` (centres undefined), the growth is 78.2%.

Turning to `O=Nc1ccc2ccccc2c1O`, the growth is 69.9%.

Turning to `CCOC(=O)/C(=C\c1ccc2ccccc2c1)P(=O)(OCC)OCC`, the growth was 15.3%.

As to `Cc1ccc2cccc(OC(=O)Nc3cccc(C(F)(F)F)c3)c2n1`, the growth is 72.2%.

As to `N#CC(I)CS(=O)(=O)c1ccccc1` (centres undefined), the growth was 91.5%.

Take `CC(C)(C)c1ccc(CCO)cc1`: the growth is 101%.

Consider `CCCOS(=O)(=O)c1ccccc1`, for which the growth was 111%.

On to `CCC(C)(O)Cc1ccc(Cl)cc1` (centres undefined), for which the growth was 92.8%.

As to `CN(C)c1ccc(C(C#N)(c2ccccc2)c2ccc(N(C)C)cc2)cc1`, the growth was 39.9%.

`O=[N+]([O-])CC(O)c1ccccc1` (centres undefined): the growth is 81.1%.

For `CCOC(=O)C1=NN(c2ccccc2)C(=O)/C1=C\N1C(=O)/C(=C/c2cccc(O)c2)SC1=S`, the growth was 91.8%.

Take `O=C(CCl)N1c2ccccc2Sc2c1ccc1ccccc21`: the growth is 66.8%.

On to `CCc1oc2ccccc2c1C(=O)c1cc(Br)c(O)c(Br)c1`, for which the growth is 69.2%.

`Cc1cc(C)c([I+]c2c(C)cc(C)cc2C)c(C)c1`: the growth is -53.7% (active).

As for `CC1(C)N=c2cc3c(cc2N1c1ccc(Cl)cc1)=Nc1ccccc1N3c1ccc(Cl)cc1`, the growth is 28.9%.

For the molecule `O=C(Nc1ccc(Cl)c(Cl)c1)Nc1ccccc1O`, the growth is 51.9%.

Turning to `O=C1/C(=C/c2ccccc2)CCC/C1=C\c1ccccc1`, the growth is 30.7%.

`CN=C(N)N/N=C(\C)c1ccc2c(c1)Cc1ccccc1-2`: the growth is -99.3% (active).

In the case of `CCCCCCCCc1cc(Cl)c(O)c(Cl)c1`, the growth was 118%.

`CC1(O)CCCCCC1`: the growth is 96.8%.

`CCN1/C(=C/C(C)=C/c2sc3ccc4ccccc4c3[n+]2CC)Sc2ccc3ccccc3c21`: the growth is -84.5% (active).

Take `CC(O)C(O)C(O)C(O)C(O)C(=O)NNc1ccccc1` (centres undefined): the growth was 88.1%.

Consider `Cc1nn(CCO)c(C)c1N=[N+]([O-])c1c(C)nn(CCO)c1C`, for which the growth is 4.45% (active).

For `CCCCN(CCCC)CCCCCCCCCCO`, the growth was 99%.

For `C/C(=N\NC(=S)N1CC2CCC(CC2)C1)c1ccccn1`, the growth was 13.3%.

Another experiment has as its system HCT-116 colon. The experiment is described as above. Conditions: 10 µM unless noted.
As for `c1csc(-c2[nH]nc3c2CCc2ccccc2-3)c1`, the growth was 99.1%.

For the molecule `C1=C(c2ccccc2)c2ccccc2C1`, the growth was 95.8%.

Turning to `O=[N+]([O-])c1ccc(C(Br)c2ccc([N+](=O)[O-])cc2)cc1`, the growth is 21.3%.

For `COc1cccc2c1C(=O)c1c(O)c3c(c(O)c1C2=O)C[C@@](O)(C(=O)CO)C[C@@H]3OC1CC(OC(C)=O)C(OC(C)=O)C(C)O1` (some centres undefined), the growth is -80% (active).

Consider `OC(Cc1cc(CC(O)(C(F)(F)F)C(F)(F)F)nc(CC(O)(C(F)(F)F)C(F)(F)F)c1)(C(F)(F)F)C(F)(F)F`, for which the growth was 3.99% (active).

As to `CCCCCCCCCCCCCCCCSC(=NCC)NCC`, the growth is -94.3% (active).

On to `Cc1ccccc1NC(=O)Cc1csc2[n+]1C(=O)/C(=C/c1ccc([N+](=O)[O-])cc1)S2`, for which the growth is 84.4%.

As to `CN(C)CCN(C)CC(C)(C)C(=O)/C=C/c1ccc(Cl)c(Cl)c1`, the growth is -93.4% [100 µM] (active).

Regarding `CC(=O)C1Cc2ccccc2C1=O` (centres undefined), the growth is 103%.

For the molecule `Oc1c(Cl)cc(Cl)cc1C=NCC1CCC(CN=Cc2cc(Cl)cc(Cl)c2O)CC1` (centres undefined), the growth is 74.9%.

Take `Clc1ccc(-n2ncc3c(NCCCN4CCOCC4)ncnc32)cc1`: the growth was 94.9%.

With `O=C1CSC(=S)N1Cc1cccnc1`, the growth is 42.3%.

As to `CCN(CC)CCNC(Cc1ccccc1)c1ccc(OCc2ccccc2)cc1` (centres undefined), the growth was 49.9%.

`O=Nc1ccc2ccccc2c1O`: the growth is 6.58% (active).

Turning to `CCOC(=O)/C(=C\c1ccc2ccccc2c1)P(=O)(OCC)OCC`, the growth was 4.87% (active).

With `Cc1ccc2cccc(OC(=O)Nc3cccc(C(F)(F)F)c3)c2n1`, the growth was 38%.

On to `N#CC(I)CS(=O)(=O)c1ccccc1` (centres undefined), for which the growth is -10.5% (active).

As to `CC(C)(C)c1ccc(CCO)cc1`, the growth is 99.7%.

As to `CCCOS(=O)(=O)c1ccccc1`, the growth was 107%.

As for `CCC(C)(O)Cc1ccc(Cl)cc1` (centres undefined), the growth is 97.7%.

Consider `CN(C)c1ccc(C(C#N)(c2ccccc2)c2ccc(N(C)C)cc2)cc1`, for which the growth is 30.8%.

Consider `O=[N+]([O-])CC(O)c1ccccc1` (centres undefined), for which the growth was 78.6%.

Consider `CCOC(=O)C1=NN(c2ccccc2)C(=O)/C1=C\N1C(=O)/C(=C/c2cccc(O)c2)SC1=S`, for which the growth was 88.8%.

For `O=C(CCl)N1c2ccccc2Sc2c1ccc1ccccc21`, the growth is 16.4%.

With `CCc1oc2ccccc2c1C(=O)c1cc(Br)c(O)c(Br)c1`, the growth is 73.5%.

Consider `Cc1cc(C)c([I+]c2c(C)cc(C)cc2C)c(C)c1`, for which the growth was -87.1% (active).

Regarding `CC1(C)N=c2cc3c(cc2N1c1ccc(Cl)cc1)=Nc1ccccc1N3c1ccc(Cl)cc1`, the growth is -41.3% (active).

As to `O=C(Nc1ccc(Cl)c(Cl)c1)Nc1ccccc1O`, the growth was 60.7%.

Regarding `O=C1/C(=C/c2ccccc2)CCC/C1=C\c1ccccc1`, the growth was -79% (active).

With `CN=C(N)N/N=C(\C)c1ccc2c(c1)Cc1ccccc1-2`, the growth was -100% (active).

Take `CCCCCCCCc1cc(Cl)c(O)c(Cl)c1`: the growth is 103%.

Turning to `CC1(O)CCCCCC1`, the growth was 99.4%.

On to `CCN1/C(=C/C(C)=C/c2sc3ccc4ccccc4c3[n+]2CC)Sc2ccc3ccccc3c21`, for which the growth is -69.5% (active).

Turning to `CC(O)C(O)C(O)C(O)C(O)C(=O)NNc1ccccc1` (centres undefined), the growth was 87.6%.

As for `Cc1nn(CCO)c(C)c1N=[N+]([O-])c1c(C)nn(CCO)c1C`, the growth was -81.9% (active).

For the molecule `CCCCN(CCCC)CCCCCCCCCCO`, the growth was 90.2%.

With `C/C(=N\NC(=S)N1CC2CCC(CC2)C1)c1ccccn1`, the growth is 7.24% (active).
